# KB-V1 MDR tox: qHTS assay for MDR1-selective chemotherapeutics: Primary screen using the drug-selected MDR subline cells KB-V1; KB-V1 MDR cells viability, CellTiter-Glo, 72 h; Potency, µM (series often up to 46.1 µM), hits mostly cytotoxic; 400,000 compounds, 3.4% hits; AID 1347076, 2019; further: on the % scale 0 is the no-effect control and ±100 the full control effect; nearly all actives have a fitted effect of over 60% in size
#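 KB-V1, DMEM (no phenol red) + 10% FBS; cpd pin-transferred, titration series; 72 h, 37 degrees C; CellTiter-Glo, luminescence. Data normalized, curve-fit.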
# SW480 rerep: A quantitative high throughput screen for small molecules that induce DNA re-replication in SW480 colon adenocarcinoma cells | SW480 DNA re-replication, Hoechst DNA content imaging, 48 h | Potency, µM (highest dose often 46.1 µM), for the others: top-dose re-replication activation, usual class: activators | 340,000 compounds, 1.8% hits | AID 624297, 2012; further: % of control where 0% means no effect; nearly all actives have a fitted effect of over 55% in size
#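 Hoechst fluorescence of nuclei (405 nm excitation, 500-530 nm emission) measured by plate-scanning imager after 48 hr compound exposure at 37 C; re-replication scored as increased number of nuclei with elevated intensity.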
# MCF10A rereplic: A quantitative high throughput screen for small molecules that induce DNA re-replication in MCF 10a normal breast cells | MCF 10A DNA re-replication, Hoechst nuclear intensity, 48 h | Potency, µM (highest dose often 46.1 µM), for the others: at the top dose activity, positive = re-replication, most hits filed as activators | 350,000 compounds, 2.9% hits | AID 624296, 2012; further: % of control where 0% means no effect; nearly all actives have a fitted effect of over 50% in size
# ELG1 repair inh: qHTS screen for small molecules that inhibit ELG1-dependent DNA repair in human embryonic kidney (HEK293T) cells expressing luciferase-tagged ELG1; HEK293T ELG1-luciferase reporter, luminescence, 16 h; DNA damage induced by 5-fluorouridine; Potency, µM (titrated, usually from 46.1 µM), inactives show at the highest dose activity change, negative = inhibition, most hits filed as inhibitors; 330,000 compounds, 2.3% hits; further: on the % scale 0 is the no-effect control and ±100 the full control effect; nearly all actives have a fitted effect of over 55% in size
#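 5-Fluorouridine DNA damage + compound/DMSO, 2,000 cells/well, 16 h, 37 °C/5% CO2. ONE-Glo, 30 min RT, luminescence. Readout = decrease in reporter signal.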
# KB-3-1 cytotox: qHTS assay for MDR1-selective chemotherapeutics: Primary screen using the parental adenocarcinoma cell KB-3-1; KB-3-1 viability, CellTiter-Glo ATP luminescence, 72 h; Potency, µM (doses to about 46.1 µM), usual class: cytotoxic; 400,000 compounds, 1.4% hits; further: on the % scale 0 is the no-effect control and ±100 the full control effect; nearly all actives have a fitted effect of over 60% in size
#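 Parental KB-3-1 adenocarcinoma cells in phenol-red-free DMEM with 10% FBS were pin-treated with compounds at several concentrations, incubated 72 h at 37 °C, and viability read by CellTiter-Glo luminescence; concentration-effect curves were fitted after normalization.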
# An asterisk follows results filed as active; i = inactive; ? = inconclusive; / = not tested or not shown; [ ] = dose if it differs, or a comment. Compounds with a hit are over-represented: about 8.2% of the library has one in this group of screens. The call rests on the fitted dose curve; in most records, active means well fitted curve in the direction sought with a large enough effect; inconclusive means small, poorly fitted or top-dose-only effect, or another doubt; inactive means no such curve, though single readings can be large; an effect the other way counts as inactive or inconclusive. Potency means the concentration at half of the fitted maximal effect.
SMILES,KB-V1 MDR tox,SW480 rerep,MCF10A rereplic,ELG1 repair inh,KB-3-1 cytotox
O=C(CSc1nc2c(sc3ccccc32)c(=O)n1-c1ccccc1)NCc1ccco1,?,21%,?,?,?
CCOC(=O)c1c(C)[nH]c(C)c1C(=O)COC(=O)c1sccc1C,18µM*,-4%,-2%,-25%,i
Cc1cc(=O)oc2c1ccc1oc(/C(=N/O)c3ccccc3)c(C)c12,21µM*,-6%,?,16µM*,?
N/C(COc1ncn(-c2ccccc2)n1)=N\S(=O)(=O)c1ccc(Cl)cc1Cl,i,-1%,5%,16µM*,i
Cc1cccc(S(=O)(=O)N(C)C[C@@H]2OCc3cnnn3CCCC(=O)N([C@@H](C)CO)C[C@@H]2C)c1,i,/,/,/,i
COc1ccc(NC(=O)N(C)C[C@H]2Oc3ccc(NC(=O)Nc4ccc5c(c4)OCO5)cc3C(=O)N([C@H](C)CO)C[C@@H]2C)cc1,i,6%,-9%,/,i
Cc1ccc(NC(=O)c2cc(S(=O)(=O)Nc3ccc(C)cc3)cs2)cc1,4.1µM*,?,6%,/,?
COc1ccccc1N(C)S(=O)(=O)c1ccc(C(=O)Nc2cc(F)ccc2C)cc1,i,-2%,10%,18µM*,i
CCCn1c(SCC(=O)N2CC(=O)Nc3ccccc32)n[nH]c1=O,i,-5%,-2%,9%,i
Cc1cc(C)nc(SCc2cn3c(C)cccc3n2)n1,i,-5%,3%,8%,i
COCCNC(=O)c1cc(-c2ccccc2)nn1CC1CC(c2cccnc2)=NO1 (stereo unspecified),i,-10%,2%,/,i
Nc1nc(-c2ccc(Cl)cc2)c(S(=O)(=O)c2ccccc2)s1,i,-8%,8%,?,i
CCN(CC)C(=O)c1cccc(-c2csc(C(C)(O)c3ccc(F)c(F)c3)n2)c1 (stereo unspecified),?,/,/,/,i
O=C(/C=C/c1ccco1)NC(=S)Nc1nc(-c2ccc3ccccc3c2)cs1,5.2µM*,?,1.2µM*,23%,4.6µM*
COc1ccc2nc3n(c(=O)c2c1)-c1cc2ccccc2cc1C(=O)NC3Cc1ccc(O)cc1 (stereo unspecified),i,/,/,/,i
C[C@H](NC(=O)c1ncn(Cc2ccccc2)c1C(=O)N[C@@H](C)c1ccccc1)c1ccccc1,i,6%,3%,-14%,i
COc1ccc(C2CC(c3ccccc3)=NN2S(=O)(=O)c2ccccc2)c(OC)c1 (stereo unspecified),i,-4%,-1%,13%,i
COc1cccc(/C=C/C(=O)OCC(=O)c2c[nH]c3ccccc23)c1OC,i,-7%,-7%,16µM*,i
COc1ccc(OC)c(NC(=O)C(C)SCc2nc3sc(C)c(C)c3c(=O)[nH]2)c1 (stereo unspecified),i,1%,19%,?,i
Cn1nc(CC(=O)Nc2cccc3ncccc23)c2ccccc2c1=O,?,4%,?,7.3µM*,i
C=C1C(O)[C@@H]2O[C@]3(CC[C@H](/C=C/C(C)[C@@H]4CC(C)=CC5(O[C@H](C[C@@](C)(O)CO)CCC5O)O4)O3)CC[C@H]2O[C@@H]1C(O)CC(C)[C@H]1OC2(CCCCO2)CCC1C (stereo partly specified),?,?,14%,?,0.021µM*
CC(C)S(=O)(=O)c1csc(NC(=O)Nc2ccc(Cl)cc2)c1,i,-3%,-2%,?,i
Cc1ccc(S(=O)(=O)N(C)C)cc1NC(=O)COC(=O)c1ccc2c(=O)n3c(nc2c1)CCC3,i,-84%,0%,12%,i
Cc1ccccc1-c1ncnn1-c1sc2c(c1C#N)CCCCC2,i,/,/,/,i
CN1C(=O)C2(Nc3ccccc3-c3nc4ccccc4n32)c2ccccc21 (stereo unspecified),?,-7%,2%,-13%,i
SMILES,KB-V1 MDR tox,SW480 rerep,MCF10A rereplic,ELG1 repair inh,KB-3-1 cytotox
C[C@H](CO)N1C[C@H](C)[C@@H](CN(C)S(=O)(=O)c2ccccc2)Oc2ccc(NS(=O)(=O)c3ccc(F)cc3)cc2C1=O,i,2%[9.22 µM],3%,?,i
COc1ccc(C(=O)NC(=S)Nc2ccc(CN3CCOCC3)cc2)cc1Br,?,3%,2%,23µM*,i
COc1cccc2sc3cc(NCc4ccc5c(c4)OCO5)ccc3c(=O)c12,?,?,4.1µM*,?,i
COc1cccc2c1O/C(=N\O)C(C(=O)Nc1ccc(C)cc1)C2 (stereo unspecified),i,?,18µM*,-24%,4.1µM*
COc1cc(/C=C/C(=O)OCC(=O)NCCc2ccc(S(N)(=O)=O)cc2)ccc1OCC#N,i,2.6µM*,?,12%,i
O=C(N/N=C/c1cn(Cc2ccccc2)c2ccccc12)c1ccncc1,?,?,12%,18µM*,i
COc1ccc(C(=O)CCS(=O)(=O)c2ccc(C)cc2)cc1OC,i,5.2µM*,?,-5%,i
COc1ccc(C(=O)NCC(c2cccnc2)N2CCc3ccccc3C2)cc1 (stereo unspecified),?,/,/,/,i
COc1ccc(C[C@@](C)(N)C(=O)O)cc1OC,/,-3%[20.6 µM],0%[20.6 µM],/,/
CCOc1ccc(S(=O)(=O)n2cc(-c3ccc(F)cc3)c(N)n2)cc1,16µM*,-7%,2%,-3%,i
CCCCNC(=O)C(NC(=O)c1ccc2c(c1)OCO2)C(=O)c1ccccc1 (stereo unspecified),?,/,/,/,i
COc1ccccc1CNC(=O)c1ccc(CS(=O)(=O)c2ccc(C)cc2)o1,i,-1%,0%,-1%,i
CCOC(=O)COc1cccc2c(=O)n(CC(=O)NCc3ccc4c(c3)OCO4)ccc12,i,7.3µM*,?,-2%,?
Cc1ccc2oc3c(c(=O)c2c1)C(c1cccc(Br)c1)N(Cc1ccco1)C3=O (stereo unspecified),i,?,?,-2%,i
CC(C)Cn1nc(NC(=O)c2ccco2)c2cc3ccccc3nc21,?,16µM*,?,?,?
Cc1ccc(C(=O)N2CC(C)CC(C)C2)cc1NC1=NC2CS(=O)(=O)CC2S1 (stereo unspecified),i,-13%,20%,8%,i
N#CCCN(Cc1ccccc1)C(C(=O)NC1CCCCC1)C1CC1 (stereo unspecified),i,/,/,/,i
C=CC[C@@H](CC(=O)OC(C)(C)C)C(=O)OC[C@H]1CCCN1C(=O)[C@@H](CC=C)CC(=O)N[C@H](CO)Cc1ccccc1,i,?,16%,16µM*,i
Cc1ccc(C2=NN(CC(=O)NCCN(CC(C)C)CC(C)C)C(=O)CC2)cc1,i,3%,7%,-4%,i
CCOc1ncccc1C(=O)Nc1ccc(C)c(S(=O)(=O)N2CCCCCC2)c1,?,-15%,9.2µM*,21µM*,?
CN1CCCCc2c1nc1ccccc1c2N (tested in a mixture with another compound),i,-13%,6%,0%,i
Cc1ccccc1CN1CCN(c2ccc(S(=O)(=O)N3CCCC3)cn2)CC1,9.2µM*,5%,?,-8%,?

# Bioassay records from PubChem BioAssay.
